Measured values from PubChem BioAssay (NCI).
The panel holds about 83,000 compounds, 20% with a hit somewhere; the sample as a whole holds those more often.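 How to read the values: 0–100, growth inhibition (40 = 60% inhibited); 0, no net growth; -100 to 0, cell death (-40 = 40% of starting cells died; -100 = all dead).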 A number with no mark means an inactive call. The source made the active and inactive calls. The calls were made as follows: active = growth percent below 10; inactive = the rest.

How the values were obtained:
Assay in all cases: NCI-60 one-dose screen, 48 h (100 = growth as untreated, 0 = no growth, -100 = all killed)
Details in all cases: 10 µM unless noted
NCI-H23 lung = test system: NCI-H23 lung
NCI-H226 lung = test system: NCI-H226 lung
NCI-H322M lung = test system: NCI-H322M lung
HOP-62 NSCLC = test system: HOP-62 NSCLC
NCI-H460 lung = test system: NCI-H460 lung
HOP-92 NSCLC = test system: HOP-92 NSCLC
NCI-H522 lung = test system: NCI-H522 lung
A549/ATCC NSCLC = test system: A549/ATCC NSCLC
786-0 renal = test system: 786-0 renal
COLO 205 colon = test system: COLO 205 colon
DU-145 prostate = test system: DU-145 prostate
K-562 leukemia = test system: K-562 leukemia
MALME-3M melanoma = test system: MALME-3M melanoma
MDA-MB-231 breast = test system: MDA-MB-231 breast
RXF 393 renal = test system: RXF 393 renal
SF-268 CNS = test system: SF-268 CNS
SF-295 CNS = test system: SF-295 CNS
SF-539 CNS = test system: SF-539 CNS
UACC-257 melanoma = test system: UACC-257 melanoma
M14 melanoma = test system: M14 melanoma

Structure (SMILES)	growth (NCI-H23 lung)	growth (NCI-H226 lung)	growth (NCI-H322M lung)	growth (HOP-62 NSCLC)	growth (NCI-H460 lung)	growth (HOP-92 NSCLC)	growth (NCI-H522 lung)	growth (A549/ATCC NSCLC)	growth (786-0 renal)	growth (COLO 205 colon)	growth (DU-145 prostate)	growth (K-562 leukemia)	growth (MALME-3M melanoma)	growth (MDA-MB-231 breast)	growth (RXF 393 renal)	growth (SF-268 CNS)	growth (SF-295 CNS)	growth (SF-539 CNS)	growth (UACC-257 melanoma) [%]	growth (M14 melanoma)
COc1ccc2[nH]c(=O)c3c4ccccc4cn3c2c1	39.4%	37%	11.6%	39.3%	2.51% (active)	33.7%	3.62% (active)	40.1%	17.7%	0.252% (active)	11.3%	4.25% (active)	12.6%	28.5%	-25.2% (active)	1.5% (active)	-2.6% (active)	9.14% (active)	51.3	–
CN1C(=O)N(C)C2C1NN=c1s/c(=C\c3cccnc3)c(=O)n12 (stereo not drawn)	86%	89.3%	89.1%	82.1%	83.8%	78.9%	72.2%	84%	96.5%	87%	95.5%	27.7%	71.4%	69.1%	92.4%	84.8%	81.7%	91%	85.2	–
CCCCCCCCCCCCNC(=O)[C@H]1CSC(c2cc3ccccc3s2)N1 (stereo partly drawn)	-7.5% (active)	22.8%	16.6%	-96.3% (active)	-54.8% (active)	62.5%	16%	63.8%	11.7%	95.6%	-57.1% (active)	-55.8% (active)	15.4%	-86.9% (active)	-78.5% (active)	-74% (active)	18.9%	-68.1% (active)	17.6	–
COC(=O)[C@]12CC[C@@H](C)[C@H](C)[C@@H]1C1=CC[C@@H]3[C@@]4(C)C(C=O)=C[C@@](C)(COC(=O)c5ccco5)[C@@H]4[C@H](O)C[C@@]3(C)[C@]1(C)CC2	-13.5% (active)	-41.5% (active)	33.1%	-7.36% (active)	-59.6% (active)	-54.7% (active)	-47.9% (active)	7.92% (active)	-22.9% (active)	-78.6% (active)	-74.3% (active)	2.92% (active)	-63.6% (active)	-47.4% (active)	-63% (active)	2.92% (active)	-76.2% (active)	-62.6% (active)	–	–
COc1ccc2c(c1)cn1c3ccc(OC)cc3[nH]c(=O)c21	33.3%	5.93% (active)	-45.3% (active)	5.85% (active)	-51% (active)	28.4%	-44.9% (active)	-57% (active)	-88.3% (active)	-61.3% (active)	-87.1% (active)	-28.1% (active)	42.1%	-86.9% (active)	-82.2% (active)	-14% (active)	-84.9% (active)	-84.9% (active)	54.7	–
NC1N=C(SCC(=O)N2CCN(c3cc4c(cc3F)c(=O)c(C(=O)O)cn4C3CC3)CC2)NC(=O)/C1=C/c1ccc(Cl)cc1 (stereo not drawn)	103%	106%	107%	103%	110%	114%	94.7%	103%	103%	115%	112%	99.2%	108%	104%	110%	96.2%	94.4%	97.8%	105	–
Cn1ncc2c(Sc3ccc(Cl)cc3)ncnc21	93.6%	108%	86.5%	111%	92.9%	25.8%	21.4%	93.1%	98.8%	90.8%	83%	78.1%	69.9%	98.6%	117%	57.8%	96.8%	92.2%	103	103%
COc1cc(-c2nn(C(=O)NS(=O)(=O)c3ccccc3)cc2-c2ccncc2)ccc1Cl	88.1%	66.9%	97.2%	58.9%	103%	28.3%	77%	71.9%	71.4%	70.6%	91.8%	101%	87.3%	70.5%	63%	58.6%	85.1%	74.8%	89.1	78.4%
COP(=O)(OC)/C(=N\NS(=O)(=O)c1ccc(C)cc1)c1ccccc1	91.5%	89.2%	102%	95.5%	101%	106%	126%	104%	94.7%	109%	106%	120%	104%	119%	76.6%	119%	117%	95%	112	93.3%
NC(=O)CCCN1C/C(=C\c2ccccc2)C(=O)c2ccccc21	95.6%	86.4%	88.2%	88.8%	111%	84.4%	80.4%	95.1%	96.6%	105%	102%	97.1%	105%	100%	81.9%	90.2%	94.3%	105%	87.5	103%
c1cc(C2=N[C@@H]3c4ccccc4C[C@@H]3O2)nc(C2=N[C@@H]3c4ccccc4C[C@@H]3O2)c1	98.1%	101%	107%	100%	109%	101%	93.1%	104%	98.8%	106%	104%	102%	103%	105%	105%	97.1%	86.9%	97%	107	99.4%
CC12CCC3C4(C)COC(c5ccccc5Cl)OC4CCC3(C)C1CC(C1=CCOC1=O)O2 (stereo not drawn)	52.7%	59.5%	90.2%	78.3%	44.1%	85.7%	59.4%	64.1%	-89.9% (active)	45%	83.9%	23.9%	90.6%	71.7%	80.4%	70.1%	64.3%	84.7%	49.3	65.9%
O=c1cc/c(=N\Nc2ccccc2)c(=O)/c1=N/Nc1ccccc1	93.9%	108%	93.7%	84.8%	95.7%	-1.02% (active)	110%	123%	112%	137%	106%	105%	119%	100%	121%	90.5%	122%	94.6%	137	82.2%
COc1ccc2c(c1)[nH]c(=O)c1c3cc(C)c(C)cc3cn21	51.4%	37%	-25.1% (active)	-27.8% (active)	-16.4% (active)	-41.7% (active)	-55.8% (active)	-4.9% (active)	30.9%	-48% (active)	-68% (active)	35.9%	15.6%	-35.7% (active)	-48.6% (active)	-3.98% (active)	-51.7% (active)	8.86% (active)	66.8	-33.5% (active)
COc1ccc(C(=O)N2NC(=O)/C(=C/c3ccc(F)cc3)N=C2c2ccccc2)cc1	92.2%	96.5%	92%	99.3%	104%	93.7%	93.3%	86.4%	78.9%	119%	113%	94.4%	91.4%	88.1%	94.5%	105%	80.4%	97%	99.3	87.2%
